Each structure is given as a SMILES string. Some structures have more than one record in an assay (separate samples or runs), and their calls can disagree. Activity calls are given as the source filed them. The calls were made as follows: active = hit-call score of the fitted dose curve at least 0.9, where 1 is the maximum; inactive = score below 0.9.

Read-out in experiment [1]: Interleukin-1 alpha (IL1a), IL1A (gene 3552)
As to the kind of experiment: BSK_KF3CT_IL1a: BioMAP Diversity Plus: KF3CT Assay for Interleukin-1 alpha (IL1a) Biomarker Activity (AID 2283070). Particulars: primary human keratinocytes with fibroblasts; actives raise or lower the signal. An outline of the steps:
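Human keratinocyte plus foreskin fibroblast primary co-culture, sampled 24 h after chemical dosing. IL-1a measured by ELISA; responses fitted bidirectionally against DMSO baseline (negative control), so gain or loss of signal both count.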

Read-out in experiment [2]: TIMP metallopeptidase inhibitor 2 (TIMP2), TIMP2 (gene 7077)
As to the kind of experiment: BSK_KF3CT_TIMP2: BioMAP Diversity Plus: KF3CT Assay for TIMP metallopeptidase inhibitor 2 (TIMP2) Biomarker Activity (AID 2283071). The following applies: primary human keratinocytes with fibroblasts; actives raise or lower the signal. In outline:
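Human primary keratinocyte/foreskin fibroblast co-culture dosed with chemical and sampled at 24 h. TIMP-2 levels quantified by ELISA; bidirectional fitting against DMSO negative control as baseline.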

Read-out in experiment [3]: Transforming growth factor beta 1 (TGFb1), TGFB1 (gene 7040)
As to the kind of experiment: BSK_KF3CT_TGFb1: BioMAP Diversity Plus: KF3CT Assay for Transforming growth factor beta 1 (TGFb1) Biomarker Activity (AID 2283072). Particulars: primary human keratinocytes with fibroblasts; actives raise or lower the signal. An outline of the steps:
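Human keratinocyte plus foreskin fibroblast primary co-culture, dosed with chemical for 24 h. TGF-b1 quantified by ELISA. Activity fitted bidirectionally against DMSO negative control as baseline.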

Read-out in experiment [4]: C-C motif chemokine 2 (Homo sapiens) (UniProt P13500)
As to the kind of experiment: BSK_KF3CT_MCP1: BioMAP Diversity Plus: KF3CT Assay for Monocyte Chemoattractant Protein 1 (MCP1/CCL2) Biomarker Activity (AID 2283073). The following applies: primary human keratinocytes with fibroblasts; actives raise or lower the signal. In outline:
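KF3CT skin co-culture (keratinocytes/foreskin fibroblasts), 24 h post-dose; MCP-1 by ELISA; gain/loss of signal fit bidirectionally vs DMSO baseline.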

Read-out in experiment [5]: Matrix Metallopeptidase 9 (MMP9), MMP9 (gene 4318)
As to the kind of experiment: BSK_KF3CT_MMP9: BioMAP Diversity Plus: KF3CT Assay for Matrix Metallopeptidase 9 (MMP9) Biomarker Activity (AID 2283074).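 As to AC50: MMP9 protein level quantified by ELISA in the co-culture.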 Particulars: primary human keratinocytes with fibroblasts; actives raise or lower the signal. An outline of the steps: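 Keratinocyte plus foreskin fibroblast human primary skin co-culture was dosed with chemical and MMP-9 was quantified by ELISA 24 h later. Bidirectional curve fitting used DMSO as negative control and activity baseline.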

Read-out in experiment [6]: urokinase plasminogen activator (uPA), PLAU (gene 5328)
As to the kind of experiment: BSK_KF3CT_uPA: BioMAP Diversity Plus: KF3CT Assay for urokinase plasminogen activator (uPA) Biomarker Activity (AID 2283075). Particulars: primary human keratinocytes with fibroblasts; actives raise or lower the signal. An outline of the steps:
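Human keratinocyte plus foreskin fibroblast primary co-culture exposed to chemical for 24 h. uPA levels were quantified by ELISA, and activity was fitted bidirectionally against a DMSO negative-control baseline.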

Read-out in experiment [7]: CD40, CD40 (gene 958)
As to the kind of experiment: BSK_LPS_CD40: BioMAP Diversity Plus: LPS Assay for CD40 Biomarker Activity (AID 2283076). Particulars: primary human HUVEC with PBMC; actives raise or lower the signal. An outline of the steps:
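ELISA readout of CD40 in HUVEC/PBMC co-culture (BSK_LPS system), 24 h post-dosing; bidirectional curve fit, DMSO baseline; parallel SRB total-protein staining for cytotoxicity.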

Read-out in experiment [8]: E-selectin (Homo sapiens) (UniProt P16581)
As to the kind of experiment: BSK_LPS_Eselectin: BioMAP Diversity Plus: LPS Assay for Eselectin Biomarker Activity (AID 2283077). Particulars: primary human HUVEC with PBMC; actives raise or lower the signal. In outline:
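ELISA readout of E-selectin, 24 h post-dose, HUVEC + PBMC co-culture (LPS system). Gain or loss of signal vs DMSO baseline, bidirectional fit.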

Read-out in experiment [9]: Interleukin-8 (IL8), CXCL8 (gene 3576)
As to the kind of experiment: BSK_LPS_IL8: BioMAP Diversity Plus: LPS Assay for Interleukin-8 (IL8) Biomarker Activity (AID 2283078). Particulars: primary human HUVEC with PBMC; actives raise or lower the signal. In outline: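 HUVEC + PBMC co-culture, LPS-activated; test chemicals dosed, IL-8 read by ELISA at 24 h. Bidirectional curve fit vs DMSO baseline (gain or loss of signal).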

Experiment [10] is described as follows: BSK_LPS_SRB: Viability Assessment in the BioMAP Diversity Plus: LPS Assay (AID 2283079).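 Also: total protein by sulforhodamine B absorbance as a cytotoxicity measure; measured one day after compound addition.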 The following applies: primary human HUVEC with PBMC. An outline of the steps: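 HUVEC + PBMC co-culture, LPS-stimulated; compound 24 h. 10% TCA fix, 0.1% SRB stain, A560. Bidirectional fit vs DMSO.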
Read-out in experiment [11]: Interleukin-1 alpha (IL1a), IL1A (gene 3552)
As to the kind of experiment: BSK_LPS_IL1a: BioMAP Diversity Plus: LPS Assay for Interleukin-1 alpha (IL1a) Biomarker Activity (AID 2283080). The following applies: primary human HUVEC with PBMC; actives raise or lower the signal. An outline of the steps:
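HUVEC/PBMC co-culture, LPS system; 24 h after dosing; IL-1a by ELISA; gain or loss of signal fitted bidirectionally vs DMSO baseline.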

Read-out in experiment [12]: Monocyte Chemoattractant Protein-1 (MCP1), CCL2 (gene 6347)
As to the kind of experiment: BSK_LPS_MCP1: BioMAP Diversity Plus: LPS Assay for Monocyte Chemoattractant Protein-1 (MCP1) Biomarker Activity (AID 2283081).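 As to AC50: secreted MCP-1 protein quantified by ELISA in culture supernatant.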 The following applies: primary human HUVEC with PBMC; actives raise or lower the signal. An outline of the steps: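 ELISA read-out of MCP-1 after 24 h chemical dosing of a human umbilical vein endothelial cell/peripheral blood mononuclear cell co-culture stimulated with LPS. Gain or loss of signal fitted relative to DMSO controls.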

Experiment [13] is described as follows: BSK_LPS_PGE2: BioMAP Diversity Plus: LPS Assay for Prostaglandin E2 (PGE2) Biomarker Activity (AID 2283082).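 As to AC50: secreted prostaglandin E2 measured by ELISA in LPS-stimulated co-culture.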 The following applies: primary human HUVEC with PBMC; actives raise or lower the signal. In outline:
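HUVEC plus PBMC co-culture stimulated with LPS; secreted PGE2 quantified by ELISA 24 h after chemical dosing. Activity fitted bidirectionally against DMSO as negative control and baseline; parallel SRB total-protein staining served as cytotoxicity check.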

Read-out in experiment [14]: Macrophage colony-stimulating factor (MCSF), CSF1 (gene 1435)
As to the kind of experiment: BSK_LPS_MCSF: BioMAP Diversity Plus: LPS Assay for Macrophage colony-stimulating factor (MCSF) Biomarker Activity (AID 2283083). The following applies: primary human HUVEC with PBMC; actives raise or lower the signal. In outline: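 HUVEC + PBMC co-culture (human primary), 24 h post-dose; M-CSF by ELISA; gain/loss of signal fitted bidirectionally vs DMSO baseline.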

Read-out in experiment [15]: Tissue Factor, F3 (gene 2152)
As to the kind of experiment: BSK_LPS_TissueFactor: BioMAP Diversity Plus: LPS Assay for Tissue Factor Biomarker Activity (AID 2283084). Particulars: primary human HUVEC with PBMC; actives raise or lower the signal. An outline of the steps: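 HUVEC/PBMC co-culture, LPS-activated; CD142 ELISA read 24 h post-dose; bidirectional curve fit vs DMSO negative control.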

Read-out in experiment [16]: Tumor necrosis factor (Homo sapiens) (UniProt P01375)
As to the kind of experiment: BSK_LPS_TNFa: BioMAP Diversity Plus: LPS Assay for Tumour Necrosis Factor alpha (TNFa) Biomarker Activity (AID 2283085).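 As to AC50: TNFa protein level quantified by ELISA in the co-culture.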 Particulars: primary human HUVEC with PBMC; actives raise or lower the signal. An outline of the steps:
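Human umbilical vein endothelial cells co-cultured with PBMC were exposed to test chemical and TNFa measured by ELISA 24 h after dosing. Bidirectional curve fitting was done relative to DMSO as negative control and baseline.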

Read-out in experiment [17]: Vascular cell adhesion molecule 1 (VCAM1), VCAM1 (gene 7412)
As to the kind of experiment: BSK_LPS_VCAM1: BioMAP Diversity Plus: LPS Assay for Vascular cell adhesion molecule 1 (VCAM1) Biomarker Activity (AID 2283086). Particulars: primary human HUVEC with PBMC; actives raise or lower the signal. An outline of the steps: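 Human umbilical vein endothelial cells co-cultured with peripheral blood mononuclear cells under LPS stimulation were exposed to test chemical for 24 h. VCAM-1 levels were then measured by ELISA, with bidirectional curve fitting relative to DMSO as negative control and baseline.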

Read-out in experiment [18]: CD38, CD38 (gene 952)
As to the kind of experiment: BSK_SAg_CD38: BioMAP Diversity Plus: SAg Assay for CD38 Biomarker Activity (AID 2283087). The following applies: primary human HUVEC with PBMC; actives raise or lower the signal. An outline of the steps: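 Fluorescence ELISA of cell-surface CD38 served as the read-out, with either increase or decrease fitted against DMSO controls. Cells were a human umbilical vein endothelium plus PBMC co-culture under SEB/TSST-1 stimulation, measured 24 h after dosing.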

Read-out in experiment [19]: CD40, CD40 (gene 958)
As to the kind of experiment: BSK_SAg_CD40: BioMAP Diversity Plus: SAg Assay for CD40 Biomarker Activity (AID 2283088). The following applies: primary human HUVEC with PBMC; actives raise or lower the signal. In outline:
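HUVEC/PBMC co-culture, 24 h post-dose; CD40 by ELISA, fluorescence intensity; bidirectional fit vs DMSO negative control.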

Read-out in experiment [20]: CD69, CD69 (gene 969)
As to the kind of experiment: BSK_SAg_CD69: BioMAP Diversity Plus: SAg Assay for CD69 Biomarker Activity (AID 2283089).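 As to AC50: cell surface CD69 protein quantified by ELISA with fluorescence detection.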 Particulars: primary human HUVEC with PBMC; actives raise or lower the signal. In outline: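 ELISA, fluorescence read-out: CD69 on human umbilical vein endothelial cell + PBMC co-culture, 24 h post-dosing. Gain or loss of signal fitted bidirectionally against DMSO baseline.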

Chain of E-selectin (Homo sapiens) (P16581 whole entry, looked up): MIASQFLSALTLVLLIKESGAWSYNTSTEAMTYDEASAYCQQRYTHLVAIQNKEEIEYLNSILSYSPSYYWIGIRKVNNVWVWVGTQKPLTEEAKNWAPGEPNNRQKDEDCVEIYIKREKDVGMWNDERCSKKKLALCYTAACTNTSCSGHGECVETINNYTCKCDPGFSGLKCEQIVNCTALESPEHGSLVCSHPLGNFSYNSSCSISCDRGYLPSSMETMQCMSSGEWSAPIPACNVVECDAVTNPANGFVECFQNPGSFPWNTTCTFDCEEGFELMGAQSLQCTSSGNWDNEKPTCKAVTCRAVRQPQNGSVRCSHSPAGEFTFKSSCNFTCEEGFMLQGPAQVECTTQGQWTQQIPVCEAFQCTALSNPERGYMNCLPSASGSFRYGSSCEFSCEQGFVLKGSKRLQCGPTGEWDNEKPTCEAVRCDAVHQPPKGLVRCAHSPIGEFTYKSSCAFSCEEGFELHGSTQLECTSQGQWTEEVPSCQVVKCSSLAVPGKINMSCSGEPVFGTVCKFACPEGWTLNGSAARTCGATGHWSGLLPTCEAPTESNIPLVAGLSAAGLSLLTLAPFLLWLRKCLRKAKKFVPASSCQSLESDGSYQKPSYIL
Chain of Tumor necrosis factor (Homo sapiens) (P01375 whole entry, looked up): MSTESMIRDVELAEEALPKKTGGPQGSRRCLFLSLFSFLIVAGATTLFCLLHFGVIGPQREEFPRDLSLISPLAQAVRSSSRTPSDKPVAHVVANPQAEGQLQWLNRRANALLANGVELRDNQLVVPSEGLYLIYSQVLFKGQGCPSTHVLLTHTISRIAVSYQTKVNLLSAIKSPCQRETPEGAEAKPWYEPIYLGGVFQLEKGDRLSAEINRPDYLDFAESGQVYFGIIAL

As a reminder, the AC50 is the concentration giving half of the maximal activity seen. As for `CCON=C(CC)C1=C(O)CC(c2c(C)cc(C)cc2C)CC1=O` (stereo unspecified), the outcome in [1], in experiment [2], in [3], in experiment [4], in experiment [5] and in [6] was inactive. The outcome in experiment [7], in [8], in experiment [9], in experiment [10], in experiment [11] and in [12] was inactive. Also, the result in [14], in experiment [15], in [16], in [17], in [18] and in experiment [19] was inactive. Moreover, the result in experiment [20] was inactive. The concentration at half-maximal activity (AC50) in [13] is 20 µM (active).

In the case of `CS/C(C)=N/OC(=O)N(C)SN(C)C(=O)O/N=C(\C)SC`, the AC50 in [1] was 17.8 µM (active); in [2] it was 14.5 µM (active); in experiment [3], 13.3 µM (active); in experiment [4] it was 12.6 µM (active); in [5], 17.1 µM (active); in [6] it was 16.9 µM (active). Besides, the AC50 in experiment [7] was 15.8 µM (active); in experiment [8], 34.7 µM (active); in experiment [9] it was 30.8 µM (active); in [10], 29.8 µM (active); in [11], 15.6 µM (active); in experiment [12], 29.9 µM (active). Also, the AC50 in [14] was 28.2 µM (active); in experiment [15], 32.1 µM (active); in [16] it was 16.2 µM (active); in [17], 24.3 µM (active); in experiment [18], 26.4 µM (active); in [19], 28.3 µM (active). Besides, the AC50 in experiment [20] is 31.7 µM (active). Moreover, the outcome in experiment [13] was inactive.

For `COc1nc(C)nc(NC(=O)NS(=O)(=O)c2ccccc2Cl)n1`, the result in experiment [1], in [2], in experiment [3], in experiment [4], in experiment [5] and in experiment [6] was inactive. Also, the outcome in experiment [7], in experiment [8], in experiment [9], in experiment [10], in [11] and in experiment [12] was inactive. Further, the outcome in experiment [13], in experiment [14], in experiment [15], in experiment [16], in experiment [17] and in experiment [18] was inactive. Further, the result in experiment [19] and in experiment [20] was inactive. In experiment [2], the half-maximal activity concentration (AC50) is 31.6 µM (active).

For the compound `CNC(=O)ON=CC(C)(C)SC`, the concentration at half-maximal activity (AC50) in experiment [1] was 1.34 µM (active); in experiment [13], 2.13 µM (active). In addition, the result in [2], in experiment [3], in experiment [4], in experiment [5], in experiment [6] and in experiment [7] was inactive. Further, the outcome in experiment [8], in experiment [9], in [10], in [11], in experiment [12] and in experiment [14] was inactive. Besides, the result in [15], in [16], in [17], in experiment [18], in [19] and in experiment [20] was inactive.

The values above are taken from PubChem BioAssay (EPA / NIEHS).
